Data on 39 molecules can be found in PubChem BioAssay (NCI).

About 83,000 compounds went through this panel and 20% of them were active in at least one assay; those are over-represented in the sample as a whole.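 Method: cells in 96-well plates; compound added at one concentration; 48 h incubation; percent growth measured; values under 10 scored active.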 Calls of active or inactive are those of the source.

The assay deals with NCI-H226 lung. Briefly: NCI-60 one-dose screen, 48 h (100 = growth as untreated, 0 = no growth, -100 = all killed). As to conditions: 10 µM unless noted.
In the case of `Clc1nnc2c3ccccc3ccn12`, the growth was 77.8% (inactive).

In the case of `COc1ccc(-c2nn(C(=O)NCCN(C)C)cc2-c2ccncc2)cc1Cl`, the growth is 46.4% (inactive).

`CCN1C(=O)N(CC)C2C1NN=c1s/c(=C\c3ccco3)c(=O)n12` (centres undefined): the growth is 60% (inactive).

In the case of `CC(C)N(C(=S)SSC(=S)N(C(C)C)C(C)C)C(C)C`, the growth is 109% (inactive).

As for `CC(C)=CC[C@@H]1CC2(CC=C(C)C)C(=O)C(OC3(C(=O)c4ccccc4)C(=O)C4(CC=C(C)C)C[C@@H](CC=C(C)C)C(C)(C)C(CC=C(C)C)(C4=O)C3=O)(C(=O)c3ccccc3)C(=O)C(CC=C(C)C)(C2=O)C1(C)C` (some centres undefined), the growth was -4.96% (active).

On to `CCCCCCCCCCCCCCCC1=NCCN1`, for which the growth is 80.6% (inactive).

Turning to `COc1cc([N+](=O)[O-])cc(OC)c1OC`, the growth was 112% (inactive).

For `NNC(=O)CSc1nc2scc(-c3ccccc3)c2c(=O)n1-c1ccccc1`, the growth is 84% (inactive).

For the molecule `C=CCN(CC#N)CC=C`, the growth is 95.5% (inactive).

On to `CCOC(=O)Cn1c(-c2nonc2NC(=O)c2ccccc2F)nc2ccccc21`, for which the growth was 62.3% (inactive).

For the molecule `CCCCCCCOc1cccc(/C=C2\N=C3SCCCN3C2=O)c1`, the growth is 93.7% (inactive).

For the molecule `Cc1c2c(cc3c1[nH]c1ccccc13)C=NCC2`, the growth was 93% (inactive).

In the case of `COc1cc(OC)c(Cl)cc1N`, the growth is 108% (inactive).

For the molecule `CS(=O)(=O)c1ccc(C(=O)Nc2ccc(Cl)c(-c3ccccn3)c2)c(Cl)c1`, the growth is 16.5% (inactive).

`Cc1cc([N+](=O)[O-])c(C)cc1N`: the growth is 101% (inactive).

With `COc1cnc2c(c1)C(=O)c1c-2n(CCCN2CCNCC2)c(=O)c2cc(Cl)ccc12`, the growth is 18.6% (inactive).

For the molecule `COc1cc(/C=C2\CN(C(=O)OC(C)(C)C)C/C(=C\c3ccc(O)c(OC)c3)C2=O)ccc1O`, the growth is 94.6% (inactive).

In the case of `CCN1C(=O)C(C)C=C(C)C=C1C` (centres undefined), the growth was 102% (inactive).

Take `COCc1nc(NS(=O)(=O)c2ccc(N)cc2)nc(C)c1Br`: the growth is 98.2% (inactive).

As to `O=c1c2cc(Br)cc(Br)c2nc(-c2ccc(Cl)cc2)n1/N=C\c1ccccc1F`, the growth is 51.2% (inactive).

`CCCCCCCCCCCCCC1=NC(C)(C)CN1C(C)C`: the growth was 2.64% (active).

Turning to `CCC(=O)OCc1ccc(OC)cc1`, the growth was 101% (inactive).

Take `Fc1ccc(-c2cnc3nonc3n2)c(F)c1`: the growth was 102% (inactive).

`O=S(=O)(Nc1ccc2ccccc2c1)N1CCCCC1`: the growth was 75.9% (inactive).

For the molecule `CCn1c(Cc2ccccc2Nc2c(Cl)cccc2Cl)nnc1SCC(=O)Nc1cccc(OC)c1`, the growth is 83.3% (inactive).

Turning to `CCN(CC)CC(=O)Nc1c(C)ccc(N)c1C`, the growth was 98.4% (inactive).

Turning to `C=C1C[C@@]2(C)C(CC[C@]3(C)C2CC=C2C4CC(C)(C)C[C@@H](OC(=O)/C(C)=C\C)[C@]4(C(=O)O)CC[C@]23C)C(C)(C)C1=O` (some centres undefined), the growth was -72.8% (active).

For `C=C1C(=O)O[C@H]2[C@H]1CC/C(COC(=O)NCc1cccc(OC)c1)=C\CC[C@@]1(C)O[C@@H]21`, the growth was 67.3% (inactive).

As for `CCCCOc1nc2ccccc2cc1/C=C/c1cc(/C=C/c2cc3ccccc3nc2OCCCC)n(-c2ccccc2)n1`, the growth is 95.5% (inactive).

As to `CCCCc1nc(Cl)c(C2CC(c3ccc(S(N)(=O)=O)cc3)=NN2c2cc(Cl)cc(Cl)c2)[nH]1` (centres undefined), the growth was 39% (inactive).

Regarding `O=C(N/N=C\c1cc(Br)ccc1O)c1ccncc1`, the growth was 39.9% (inactive).

Regarding `CC(C)C/C=C/C=C/C(=O)N[C@@H](CC(N)=O)C(=O)N[C@@H]1C(=O)N[C@H](c2ccc(O)cc2)C(=O)N[C@H](CCCN)C(=O)N[C@H]([C@@H](C)O)C(=O)N[C@H](c2ccc(O)cc2)C(=O)N[C@H](c2ccc(O)cc2)C(=O)N[C@H]([C@H](C)O)C(=O)N[C@H](Cc2ccccc2)C(=O)N[C@H](CCCN)C(=O)N[C@H](c2ccc(O[C@H]3O[C@@H](CO)[C@@H](O)[C@@H](O)[C@H]3O[C@@H]3O[C@H](CO)[C@H](O)[C@H](O)[C@@H]3O)cc2)C(=O)N[C@H]([C@H](C)O)C(=O)N[C@H](c2ccc(O)cc2)C(=O)NCC(=O)N[C@H](CC(C)C)C(=O)N[C@H](C)C(=O)N[C@H](c2ccc(O)c(Cl)c2)C(=O)O[C@@H]1C(N)=O`, the growth is 68.6% (inactive).

For the molecule `CN(C)c1ccc(/C=C\c2cccc[n+]2C)cc1`, the growth was 67.7% (inactive).

As for `COC(=O)CSc1ccc(Cl)cc1`, the growth was 123% (inactive).

Consider `S=C(S)Oc1cccc2cccnc12`, for which the growth is 102% (inactive).

`O=C1NN(C(=O)c2ccccc2)C(c2ccc(Cl)c(Cl)c2)=C/C1=C\c1ccccc1[N+](=O)[O-]`: the growth is -10.3% [6.75 µM] (active).

As for `CCOC(=O)Nc1ccc2nc(Sc3ccc(Cl)cc3)sc2c1`, the growth was 58.8% (inactive).

As to `COc1cc(C2CC(c3cccc(Nc4ccnc5cc(Cl)ccc45)c3)=NN2C=O)cc(OC)c1OC` (centres undefined), the growth was 2.98% (active).

For the molecule `c1cn2cc(-c3ccc4ncn(C5CCCCC5)c4c3)nc(-c3ccc4c(c3)ncn4C3CCCCC3)c2n1`, the growth was -56.4% (active).
